ChEMBL document CHEMBL4296182, “CO-ADD screening of NIH NCI Diversity Set V”
For part of these data: Results with a measured potency or affinity are listed apart.

Tests used:
Staphylococcus aureus = test: Antibacterial activity against Staphylococcus aureus MRSA ATCC 43300 (CO-ADD:GP_020); MIC in CAMBH media using NBS plates, by Resazurin F(560/590); type: functional; conditions: Concentration 20 uM, ASSAY_TEST Inhibition of Bacterial Growth, detection method Resazurin, Fluorescence (ex560/em590), MEDIA CAMHB, plate type 384well, CORNING #3640, time 18 hr
Acinetobacter baumannii = test: Antibacterial activity against Acinetobacter baumannii ATCC 19606 (CO-ADD:GN_034); MIC in CAMBH media using NBS plates, by Resazurin F(560/590); type: functional; conditions: Concentration 20 uM, ASSAY_TEST Inhibition of Bacterial Growth, detection method Resazurin, Fluorescence (ex560/em590), MEDIA CAMHB, plate type 384well, CORNING #3640, time 18 hr
Escherichia coli = test: Antibacterial activity against Escherichia coli ATCC 25922 (CO-ADD:GN_001); MIC in CAMBH media using NBS plates, by Resazurin F(560/590); type: functional; conditions: Concentration 20 uM, ASSAY_TEST Inhibition of Bacterial Growth, detection method Resazurin, Fluorescence (ex560/em590), MEDIA CAMHB, plate type 384well, CORNING #3640, time 18 hr
Klebsiella pneumoniae = conditions: Concentration 20 uM; ASSAY_TEST Inhibition of Bacterial Growth; detection method Absorption (OD600); MEDIA CAMHB; plate type 384well; NBS; CORNING #3640; time 18 hr
Candida albicans = conditions: 20 µM
Cryptococcus neoformans = conditions: Concentration 20 uM; ASSAY_TEST Inhibition of Fungal Growth; detection method Resazurin; Absorption (OD600-OD570); plate type 384well; NBS; CORNING #3640

| SMILES | Inhibition (Staphylococcus aureus) | Inhibition (Acinetobacter baumannii) | Inhibition (Escherichia coli) | Inhibition (Klebsiella pneumoniae) | Inhibition (Candida albicans) | Inhibition (Cryptococcus neoformans) |
| --- | --- | --- | --- | --- | --- | --- |
| COc1ccccc1N1C(=O)CC(Sc2ccccc2N)C1=O (centres undefined) | 13.62% | 1.84% | 10.06% | 1.73% | 0.29% | -6.31% |
| CCOC(=O)c1cc(-c2cccnc2)nc2c(Cl)cc(Cl)cc12 | 15.12% | -10.84% | 5.86% | 9.75% | 4.8% | -6.65% |
| COC(=O)C1=C(C(=O)OC)[C@@H]2CCC[C@H]1[C@H]1[C@@H]2N=NN1c1ccccc1 | 22.18% | -12.99% | 6.51% | 9.18% | 2.48% | 8.73% |
| O=C(Nc1cccc([N+](=O)[O-])c1)c1cccc(C(=O)Nc2cccc([N+](=O)[O-])c2)c1 | -2.9% | 3.66% | 1.98% | 5.84% | -0.13% | 37.96% |
| O=C(COc1cc(Cl)c(Cl)cc1Cl)Nc1ccc([N+](=O)[O-])cc1Cl | 25.16% | -3.59% | 13.57% | 15.89% | 2.39% | 1.18% |
| COC(=O)c1c[n+]([O-])ccc1OC | -9.06% | -1.68% | -4.59% | 7.09% | -2.55% | -2.93% |
| COC(=O)c1ccccc1NCCO | -8.89% | 2.46% | 10.44% | 7.33% | -0.42% | -9.6% |
| Cc1c(C(C)(C(=O)O)c2c(C)n(C)c3ccccc23)c2ccccc2n1C | 11.46% | 7.57% | 2.78% | 3.48% | 9.04% | -5.48% |
| Cc1c(Cl)cccc1Nc1ncccc1C(=O)OCC(O)CO (centres undefined) [CLONIXERIL] | 16.87% | 6.56% | -0.19% | 9.09% | -1.76% | -6.15% |
| Nc1nc(O)c2ncn(C3CCCC3)c2n1 | 3.29% | -9.23% | 3.79% | 16.95% | -0.06% | -9.03% |
| NC1=C2C(=O)c3ccccc3C(=O)C2=C(N)CC1 | -13.27% | 1.08% | -5.53% | 8.56% | 22.9% | -5.51% |
| OCc1nnn(-c2ccccc2)c1CO | 11.04% | -9.88% | 7.14% | 22.49% | -4.02% | -6.38% |
| CCc1nc(NC(C)(C)C)c2cnn(-c3ccccc3)c2n1 | 6.25% | 2.78% | 2.08% | 23.15% | 15.4% | -0.88% |
| CC(C)(C)N1CC(OC(N)=O)C1 | 21.14% | -14.09% | 8.01% | 8.74% | 1.7% | -9.34% |
| CSc1ncc2ncn(C3OC(CO)C(O)C3O)c2n1 (centres undefined) | 5.7% | 9.73% | -9.56% | 13.33% | 3.06% | -1.46% |
| NS(=O)(=O)c1ccc(/N=N/c2ccc(O)[nH]c2=O)cc1 | -4.07% | -21.96% | 14.83% | 2.74% | 3.25% | -15.42% |
| Cc1nnc2nc(-c3ccccc3)nc(-c3ccccc3)n12 | -12.94% | 8.22% | 2.26% | 4.14% | 4.58% | -11.59% |
| CC(=O)Nc1ccc(Cc2nc3c(=O)n(C)c(=O)n(C)c3[nH]2)cc1 | 10.98% | -13.87% | 3.26% | 6.41% | 3.5% | -7.42% |
| CCSc1nc(O)cc(O)n1 | 23.71% | -7.74% | 11.78% | 13.65% | 4.28% | 3.85% |
